Test results reported in PubChem BioAssay (NCI).
Compounds without any hit were thinned out: in the full panel of roughly 79,000, 15% have a hit. Unmarked numbers belong to inactive results. Calls of active or inactive are those of the source. Rule as the data show it: active = growth inhibition above about 70%; inactive = the rest.

Assay: NCI Yeast Anticancer Drug Screen. Data for the rad14 strain (AID 159);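 also: 0% = growth of vehicle-treated control cultures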
Details: S. cerevisiae rad14 strain growth inhibition, hits give high values
Method: Growth inhibition of yeast strains with defined genetic alterations is measured as a screen for potential anti-cancer activity. Selected strains with alterations in DNA damage repair or cell cycle control were exposed to compounds and growth inhibition was measured relative to vehicle treated controls. The strain used in this assay is rad14

Row | Structure (SMILES) | growth inhibition (at 1.2 µM) [%] | growth inhibition (at 3.7 µM) [%] | growth inhibition (at 11.0 µM) | growth inhibition (at 33.0 µM) | growth inhibition (at 100.0 µM)
1 | CCC1(OC(=O)CN)C(=O)OCc2c1cc1n(c2=O)Cc2cc3ccccc3nc2-1 (stereo not given) | 4 | 23 | 76% (active) | 93% (active) | 96% (active)
2 | CSc1ccccc1[As](C)C | 5 | 26 | 87% (active) | 99% (active) | 100% (active)
3 | CC1=C(N2CC2)C(=O)c2ccccc2C1=O | 2 | 3 | 14% | 32% | 92% (active)
4 | O=[N+]([O-])c1cc(S(=O)(=O)F)ccc1Cl | 1 | -6 | 7% | 94% (active) | 99% (active)
5 | Oc1c(Br)cc(Br)cc1Br | -2 | 3 | 0% | 36% | 77% (active)
6 | CCCCCCCCCCCCCCCCP(=O)(O)OP(=O)(O)OCC1OC(n2ccc(N)nc2=O)C(O)C1O (stereo not given) | -2 | -1 | -1% | -1% | 1%
7 | CC[C@](O)(C(=O)O)c1cc2n(c(=O)c1CO)Cc1cc3ccccc3nc1-2 | 3 | 29 | 81% (active) | 93% (active) | 96% (active)
8 | CC1CC(Br)C(=O)O1 (stereo not given) | -49 | -42 | -30% | 58% | 85% (active)
